Screening results deposited in PubChem BioAssay by National Center for Advancing Translational Sciences (NCATS).
Most compounds without a hit are left out; they make up all but 2.6% or so of the library.
Casp1 inh – qHTS Assay for Allosteric/Competitive Inhibitors of Caspase-1 | P29466 | Caspase-1 enzyme, Ac-WEHD-AFC fluorogenic rate | Potency, µM (highest dose often 57.5 µM), for inactives: top-dose activity change, negative = inhibition, hits mostly inhibitors | actives 0.03% (n = 75,000);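 further: plate controls were vehicle for no effect and no substrate for full effect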
TSHR agonist – qHTS Assay for Agonists of the Thyroid Stimulating Hormone Receptor | Thyrotropin receptor (Homo sapiens), P16473 | HEK293-CNG-TSHR cells (CNG channel as cAMP sensor), membrane potential dye, cAMP | Potency, µM (top dose mostly 57.1 µM), for the others: top-dose activation, hits mostly activators | actives 0.48% (n = 73,000); active means well fitted activation curve with a large enough effect in the main read-out, with a control signal flat, not every such curve was filed as active; inconclusive means small, poorly fitted or top-dose-only effect, or a change in a side signal; inactive means no such curve, though single readings can be large or run the other way; % of control where 0% means no effect;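 further: the control signal comes from parental cells without the receptor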
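HEK 293 cells stably expressing TSHR and a modified CNG channel, with CNG-only parental cells as counterscreen, were preloaded 60 min at room temperature with membrane potential dye containing 100 uM RO 20-1724. Compound exposure was 30 min, and depolarization was read as fluorescence at 590 nm.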
HEK293 cAMP ctrl – qHTS Assay for Agonists of the Thyroid Stimulating Hormone Receptor: Activators of Intracellular cAMP Concentrations in Parental HEK 293; parental HEK293 CNG cAMP sensor, membrane potential fluorescence; Potency, µM (top dose mostly 57.1 µM), without a hit: at the highest dose activation, actives largely listed as activators; actives 2.5% (n = 73,000); further: % of control where 0% means no effect; nearly all actives have a fitted effect of over 55% in size
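Counterscreen for endogenous-receptor signalling: CNG-channel HEK 293 cells report cAMP rise by membrane depolarization. After 60 min dye equilibration with 100 uM RO 20-1724, compounds incubated 30 min before bottom-read fluorescence at 590 nm.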
Casp7 inh – qHTS Assay for Allosteric/Competitive Inhibitors of Caspase-7; recombinant caspase-7, Ac-DEVD-AFC fluorescence rate; AID 889, 2007; P55210; actives 0.02% (n = 75,000); Potency, µM (top dose mostly 57.5 µM), for the others: at the top dose activity change, negative = inhibition, actives largely listed as inhibitors; active means well fitted inhibition curve with a large enough effect in the main read-out, with a control signal flat, not every such curve was filed as active; inconclusive means small, poorly fitted or top-dose-only effect, or a change in a side signal; further: % of control where 0% means no effect
Active calls of the source: *; u = inconclusive; x = not tested or not shown; ! = not active in a repeat; [ ] = remark or other dose. Unless noted, the call rests on the fitted dose curve; in most records, active means well fitted curve in the direction sought with a large enough effect; inconclusive means small, poorly fitted or top-dose-only effect, or another doubt; inactive means no such curve, though single readings can be large; an effect the other way counts as inactive or inconclusive. Potency means the concentration at half of the fitted maximal effect.

SMILES	Casp1 inh	TSHR agonist	HEK293 cAMP ctrl	Casp7 inh
COc1cccc(N2CCN(Cc3cccc(Cl)c3)CC2)c1	-3%	25µM*	13%	-4%
Cc1c(C(=O)c2cccc3ccccc23)c2cccc3c2n1[C@H](CN1CCOCC1)CO3	0%	x	22%	-1%
c1cc(OCC2CO2)cc(OCC2CO2)c1 (centres undefined)	3%	u	-7%	1%
CN(C(=O)c1ccco1)C1(c2ccccc2Cl)CCCCC1=O (centres undefined)	-1%	u	20µM*	-3%
Clc1ccc(CO[C@@H](Cn2ccnc2)c2ccc(Cl)cc2Cl)cc1	-6%[25.7 µM]	u	16µM*	-1%[25.7 µM]
CCn1nc(-c2cccs2)nc2c(=O)n(C)c(=O)nc1-2	0.79µM*	u	3.2µM*	u
ClC1=C(Cl)C2(Cl)C3C4C=CC(C4)C3C1(Cl)C2(Cl)Cl (centres undefined)	-11%	30%	-6%	1%
O=C1OCCN1P(=O)(c1ccccc1)c1ccccc1	-4%	-10%	10%	0%
N#Cc1ccc(CN2CCCC3(CCN(C(=O)Oc4ccccc4)CC3)C2)cc1	1%	u	16µM*	-2%
Clc1cc(Cl)cc(Cl)c1	1%	u	-18%	-1%
O=C1C[C@@H]2OCC=C3CN4CC[C@]56c7ccccc7N1[C@H]5[C@@H]2[C@H]3C[C@@H]46	x	7%	6%	x
CCN[C@]1(c2cccs2)CCCCC1=O	-1%[25.7 µM]	5µM*	6%[25.6 µM]	-1%[25.7 µM]
Cc1cccc(-c2nc3ccccc3c(=O)n2-n2cccc2)c1	-1%	u	4µM*	-2%
COc1cc2c(C(=O)N3CCN(C)CC3)c(C)n(C)c2cc1Br	-7%	u	20µM*	-2%
COCCOC(=O)c1c(N)n(Cc2ccccc2)c2nc3ccccc3nc12	x	u	16µM*	u
CC[C@H](CO)NC(=O)[C@H]1C=C2c3cccc4[nH]cc(c34)C[C@H]2N(C)C1	x	-1%	-1%	x
COc1cccc(N2CCN(Cc3ccc(Cl)cc3)CC2)c1	-3%	6%	8%	-2%
O=C(Oc1ccccc1)N1CCC[C@@]2(CCN(Cc3cc(C(F)(F)F)cc(C(F)(F)F)c3)C2)C1	-3%	u	16µM*	-1%
CS(=O)c1ccc(-c2nc(-c3ccc(F)cc3)c(-c3ccncc3)[nH]2)cc1 (centres undefined)	-2%	u	-30%	0%
CN1[C@@H]2CC[C@H]1CC(OC(c1ccc(F)cc1)c1ccc(F)cc1)C2 (some centres undefined)	-4%	u	32µM*	1%
COc1cc2c(cc1OC)[C@@]13CCN4C=C5CCO[C@H]6CC(=O)N2[C@@H]1[C@@H]6[C@H]5C[C@H]43	-1%[11.5 µM]	3%[11.4 µM]	-6%[11.4 µM]	0%[11.5 µM]
N[C@@H](Cc1cc(O)c(O)cc1O)C(=O)O	u	6%	-4%	u
COC(=O)[C@@]1(Cc2ccccc2)[C@H]2c3cc(C(=O)N(C)C)n(C)c3C[C@H]2CN1C(=O)c1ccccc1	-2%	u	25µM*	-6%
O=c1[nH]c2ccccc2n1CCCN1CCC(n2c(=O)[nH]c3cc(Cl)ccc32)CC1	2%	u	16µM*!	2%
O=P(c1ccccc1)(c1ccccc1)N1CC2(CC2)CC(O)(c2ccccc2)C1 (centres undefined)	5%	u	0.79µM*	-2%
SMILES	Casp1 inh	TSHR agonist	HEK293 cAMP ctrl	Casp7 inh
O=C(Oc1ccc2ccc(OC(=O)N3CCOCC3)cc2c1)N1CCOCC1	-4%	u	u	-1%
CC(C)CCn1c(N)c(C(=O)OCC2CCCO2)c2nc3ccccc3nc21 (centres undefined)	x	u	20µM*	u
CN1C(=O)N(C)C(=O)C2(Cc3c(nc4ccccn4c3=O)N3CCC(Cc4ccccc4)CC32)C1=O (centres undefined)	-1%	x	13%	-1%
COC(=O)[C@@]1(Cc2ccccc2)[C@H]2c3cc(C(=O)N(C)C)[nH]c3C[C@H]2CN1C(=O)c1ccccc1	1%	u	u	-1%
O=C(O)[C@H]1CCN1	2%	9%	-15%	1%
C[C@@H](Cc1ccc2c(c1)OC(C(=O)O)(C(=O)O)O2)NC[C@H](O)c1cccc(Cl)c1	-5%	x	21%	1%
COc1ccc2c(c1)c(C(=O)CN1CCN(C)CC1)c(C)n2Cc1ccccc1	0%	u	u	0%
O=C(O)c1cc2ccccc2oc1=O	-3%	u	20µM*	0%
CN1[C@@H]2CC[C@H]1CC(O[C@@H](c1ccccc1)c1ccccc1N)C2 (some centres undefined)	4%	21%	-3%	-2%
CC(C)c1ccc2c(c1)CC[C@@H]1[C@@](C)(CN)CCC[C@@]21C	x	u	-30%	x
CCCn1c(C)c(C(=O)c2cccc3ccccc23)c2ccccc21	-2%	u	13µM*	-3%
CCNC(=O)[C@@H]1O[C@@H](n2cnc3c(N)ncnc32)[C@@H](O)[C@H]1O	2%	u	0.16µM*	3%
ClC1=C(Cl)C2(Cl)C3C4CC(C5OC45)C3C1(Cl)C2(Cl)Cl (centres undefined)	-3%	25µM*	21%	1%
c1coc(CNc2ncnc3nc[nH]c23)c1	2%	u	5µM*!	2%
CC(C)C(=O)c1cn(Cc2ccccc2C#N)c2ccccc12	3%	u	25µM*	-5%
Cc1cccn2c(=O)c3c(nc12)N1CCC(Cc2ccccc2)CC1C1(C3)C(=O)N(C)C(=O)N(C)C1=O (centres undefined)	-1%	u	20µM*	-3%
C(=C/c1ccccc1)/CN1CCN(CCOC(c2ccccc2)c2ccccc2)CC1	-2%	32µM*	7%	-2%
N[C@]1(C(=O)O)CC[C@@H](C(=O)O)C1	x	x	-2%	x
Nc1c(C(=O)OC2CCCCC2)c2nc3ccccc3nc2n1CC1CCCO1 (centres undefined)	x	3%	24%	u
CCN1C[C@]2(C)CC[C@@H](O)[C@]34[C@@H]5CC6[C@@H](OC)C[C@@](O)([C@H]5[C@@H]6O)[C@@H](C[C@@H]23)[C@H]14	-1%	5%	1%	0%
COCCOC(=O)c1ccccc1C(=O)OCCOC	-3%	u	-22%	-2%
COC(=O)c1c(C)oc2ccc(OC(=O)N3CCOCC3)cc12	-1%	25µM*	5%	-1%
CN1CC[C@@]2(CCCN(C(=O)c3ccco3)C2)C1	-4%	2%	1%	-11%
CC(=O)c1c(O)n(C)c(=S)n(-c2ccccc2)c1=O	-1%	u	1µM*	0%
C/C=C1\C[C@H](C)[C@](O)(CO)C(=O)OCC2=CCN3CC[C@@H](OC1=O)[C@@H]23	x	8%	9%	x
c1ccc(N2CCCC3(CCNCC3)C2)nc1	-2%	u	16µM*	0%
